# Compounds with a hit are over-represented: about 3.7% of the library has one in this group of screens.
# tim23-1 inh – growth inhibitors of tim23-1 mutant yeast, primary screen, luminescence, uHTS; AID 463212, 2010; 330,000 tested, 1.3% active; inhibition, % at 20 µM; S. cerevisiae tim23-1 growth, BacTiter-Glo luminescence, 24 h;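 active means growth inhibition of the mutant yeast at or above 50%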;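 further: temperature-sensitive mutant grown at 25 °C; plate controls were DMSO-treated mutant yeast for no effect and medium wells lacking yeast for full effect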
# tim10-1 inh – growth inhibitors of tim10-1 mutant yeast, primary screen, luminescence, uHTS; 330,000 tested, 2.2% active; inhibition, % at 20 µM; S. cerevisiae tim10-1 ts strain growth, BacTiter-Glo, 24 h;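 active means inhibition of at least 40%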;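 further: mutant grown at 25 °C; 0% = DMSO wells with yeast and 100% = wells holding no yeast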
# TIM10 inh – growth inhibitors of isogenic TIM10 control yeast, primary screen, counter-screen for tim10-1 yeast inhibitor project, luminescence, uHTS; S. cerevisiae TIM10 strain growth, BacTiter-Glo luminescence, 24 h; inhibition, % at 10 µM; 330,000 tested, 1.4% active;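 active means inhibition of 40% or more at the single tested concentration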;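 further: wild-type TIM10 isogenic control strain grown at permissive 25 °C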
# V-ATPase pHluor – regulators of yeast V-ATPase proton pumping, primary screen, pHLuorin cytosolic pH fluorescence; response, % at 10 µM; S. cerevisiae; 350,000 tested, 0.37% active; in the data active means response mostly above about 7.3%, no sharp cut-off; inactive means mostly below about 5.4%; further: actives read high
# PfHsp90 set2 – growth inhibition of PfHsp90-expressing yeast, primary screen, antimalarial PfHsp90 inhibitor project, S. cerevisiae, BacTiter-Glo luminescence, single point, set 2 | 310,000 tested, 0.32% active | BacTiter-Glo ATP, 48 h; yeast lacking PDR1 and PDR3 efflux regulators | AID 504621, 2011 | inhibition, % at 9.4 µM;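 active means every replicate shows inhibition above about 80%, whatever the replicate mean, limit read from the data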;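 further: 0% = DMSO neutral controls and 100% = 20 µM radicicol positive controls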
# tim10-1 confirm – growth inhibitors of tim10-1 mutant yeast, confirmation, single concentration, luminescence, S. cerevisiae | shares compounds with tim10-1 inh | S. cerevisiae tim10-1 ts strain growth, BacTiter-Glo, 24 h | inhibition, % at 20 µM | 7,400 tested, 56% active | AID 463213, 2010;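 active means inhibition of yeast growth at or above a set limit in either of two repeat tests at 20 µM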;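 further: tim10-1 mutant grown at permissive 25 °C to find synthetic lethal compounds; 0% = DMSO yeast wells and 100% = medium wells without yeast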
# tim10 confirm – growth inhibitors of wild-type TIM10 yeast, confirmation, counter-screen for tim10-1 synthetic lethality project, single concentration, luminescence, S. cerevisiae. shares compounds with TIM10 inh. S. cerevisiae tim10 strain growth, BacTiter-Glo luminescence, 24 h. inhibition, % at 10 µM. 4,600 tested, 63% active. AID 463215, 2010;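 active means inhibition of yeast growth at or above a set limit in either of two replicates at 10 µM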;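 further: this counterscreen used the strain with wild-type TIM10; 0% = yeast with DMSO and 100% = medium wells lacking yeast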
# tim23-1 confirm – tim23-1 mutant yeast growth inhibitors, confirmation, luminescence, single concentration; shares compounds with tim23-1 inh; S. cerevisiae tim23-1 growth, BacTiter-Glo luminescence, 24 h; inhibition, % at 20 µM; 4,400 tested, 83% active;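 active means inhibition above about 39% in either of two replicate wells at 20 µM, limit read from the data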;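 further: temperature-sensitive tim23-1 mutant grown at 25 °C; 0% = DMSO wells with yeast and 100% = medium wells without yeast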
# An asterisk follows results filed as active; nt = no result given.
SMILES,tim23-1 inh,tim10-1 inh,TIM10 inh,V-ATPase pHluor,PfHsp90 set2,tim10-1 confirm,tim10 confirm,tim23-1 confirm
COc1ccc(NC(=S)N2CCC(c3ccc(C)cc3)C2)cc1 (configuration not stated),45,8,28,2,2,nt,nt,nt
Cc1ccc(NC(=O)/C=C/c2cccc(C(F)(F)F)c2)cc1,-5,-27,-5,-1,-17,nt,nt,nt
O=C(CN1C(=O)NC2(CCCC2)C1=O)Nc1cc(Cl)ccc1N1CCOCC1,9,3,-7,-1,-1,nt,nt,nt
COc1ccc(N=Nc2c(C)[nH]c3ccccc23)cc1,89*,43*,38,1,-6,40*,nt,78*
C[C@H](CO)N1C[C@H](C)[C@H](CN(C)C(=O)Nc2ccccc2)OCc2cnnn2CCCC1=O,nt,nt,nt,-2,nt,nt,nt,nt
O=C(/C(=C/c1ccc(Cl)cc1)c1nc2ccccc2[nH]1)c1cccs1,51*,56*,70*,-5,nt,39*,71*,-31
COc1ccc(Cl)cc1NC(=O)COC(=O)CCNS(=O)(=O)c1cccs1,4,-12,-12,-1,nt,nt,nt,nt
Cc1cc(C)c2cc(C=O)c(Cl)nc2c1,67*,45*,51*,-2,-7,40*,32*,78*
Cc1cccc(-n2cnc3cc(C(=O)NCC4CCCO4)ccc32)c1 (configuration not stated),nt,nt,nt,-1,nt,nt,nt,nt
N#Cc1cccc(S(=O)(=O)N2CCN(c3ccnc4cc(Cl)ccc34)CC2)c1,28,22,15,4,-11,nt,nt,nt
Cn1nnc(NC(=S)NC(=O)c2cccc3ccccc23)n1,57*,53*,8,0,-6,2,nt,30
CC(=O)Oc1ccc2c(=O)c(-c3nc4ccccc4s3)coc2c1,65*,69*,86*,-3,nt,24,49*,72*
CCOC(=O)c1ccc(NC(=S)NC(=O)C2CCCC2)cc1,58*,48*,41*,4,-22,36*,53*,44*
Cc1ccc(/C(N)=N/OC(=O)CCC2CCCC2)cc1,72*,58*,63*,1,-7,46*,75*,55*
COc1ccccc1N(CC1CO1)S(=O)(=O)c1ccc(C)cc1 (configuration not stated),18,14,23,4,-8,nt,nt,nt
O=C(Nc1ccc2c(c1)OCCO2)NC12CC3CC(CC(C3)C1)C2,59*,51*,47*,0,-10,43*,31,43*
N/C(=N\OC(=O)c1cccc2ccccc12)c1ccc(Br)cc1,63*,67*,69*,-5,16,61*,69*,68*
CCCCNC(=O)c1cccc(S(=O)(=O)N2CC3(C)CC2CC(C)(C)C3)c1 (configuration not stated),59*,50*,29,-4,5,48*,nt,54*
NNC(=O)c1[nH]c(-c2ccccc2)cc1-c1ccccc1,53*,57*,41*,-2,-9,44*,21,46*
N#Cc1ccc(-c2cn3c(n2)SCC3)cc1,nt,nt,nt,0,-13,nt,nt,nt
COc1cc(/C=C/C(=O)O)cc(S(=O)(=O)Nc2cc(S(=O)(=O)N3CCCCC3)ccc2Cl)c1OC,nt,nt,nt,-2,nt,nt,nt,nt
CC(C)c1ccc(S(=O)(=O)Nc2ccc(-n3cnnn3)cc2)cc1,13,23,21,4,15,nt,nt,nt
Cc1ccc(-c2nnc(N3CCN(C(=O)c4ccco4)CC3)c3ccccc23)cc1,70*,61*,53*,0,13,50*,-12,63*
CCCN(CCC)S(=O)(=O)c1cccc(C(=O)N=c2sccn2C)c1,21,-1,-32,3,3,nt,nt,nt
COC(=O)c1ccc2c(c1O)C(=O)c1ccccc1C2=O,77*,80*,91*,2,-102,75*,91*,82*
SMILES,tim23-1 inh,tim10-1 inh,TIM10 inh,V-ATPase pHluor,PfHsp90 set2,tim10-1 confirm,tim10 confirm,tim23-1 confirm
CC(C)CN(C(=O)c1cc(=O)[nH]c2ccccc12)c1c(N)n(Cc2ccccc2)c(=O)[nH]c1=O,8,8,7,2,-11,nt,nt,nt
Cc1ccc(C(=O)COC(=O)CNC(=O)Cc2ccccc2)cc1,-4,-1,12,5,-2,nt,nt,nt
CC12CN3CCN(CC(C3)/C1=N\NC(=O)Nc1cccc(Cl)c1)C2,-1,8,-7,-1,9,nt,nt,nt
Clc1ccc2[nH]c(-c3ccccc3)cc2c1,61*,50*,39,3,-48,45*,nt,73*
Cn1c(/C(C#N)=C/C2CC=CCC2)nc2ccccc21 (configuration not stated),69*,43*,34,1,-17,39*,nt,51*
Cc1ccc(-n2cc(-c3ccccc3)c3c(=O)[nH]cnc32)cc1,57*,48*,49*,-5,-49,32*,-39,43*
COCCCNC(=O)CCN1N=C(c2ccccc2)CCC1=O,8,0,2,0,0,nt,nt,nt
O=C(O)c1[nH]c2ccc([N+](=O)[O-])cc2c1-c1ccccc1,-3,-13,13,-10,9,nt,nt,nt
CCCCS(=O)(=O)N1CCN(S(=O)(=O)c2cccs2)CC1,0,-17,1,-5,-9,nt,nt,nt
Cc1ccc(CSCC2Nc3ccc(C(=O)N4CCN(c5cccc(C)c5)C(C)C4)cc3NC2=O)cc1 (configuration not stated),13,29,-7,nt,nt,nt,nt,nt
CC(C)[C@H](N[C@@H](C)c1ccccc1)c1c(O)ccc2ccccc12,50*,45*,22,4,-12,35*,nt,40*
Cc1cc(O)c(C(=O)/C=C/c2cccc([N+](=O)[O-])c2)c(=O)o1,9,12,15,9,-6,nt,nt,nt
O=Cc1cc2ccccc2nc1SCc1ccc(Cl)cc1,78*,64*,50*,-1,nt,55*,63*,64*
COc1cccc(C(=O)O/N=C(\N)c2ccc(C)cc2)c1,69*,57*,72*,-4,-17,41*,82*,71*
COc1ccc(-c2cc(C(=O)N3CCN(c4ncccn4)CC3)c3ccccc3n2)c(OC)c1,51*,66*,59*,-1,-16,52*,7,13
